Consider 18 molecules from PubChem BioAssay (EPA / NIEHS).

A short description of assay [1]: ATG_NFI_CIS: Attagene CIS-FACTORIAL HepG2 Assay for human Nuclear Factor I (NFI) (AID 2282989). The note with it: HepG2 cis-regulatory reporter, NFI response element transcription; actives raise or lower the signal. The method, boiled down:
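Transfected HepG2 liver cells, exposed 24 h, supplied total RNA for oligo(dT) reverse transcription and reporter-specific PCR. Labelled, HpaI-cut fragments were sized by capillary electrophoresis; DMSO set the baseline for bidirectional fitting.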

Assay [2] can be described thus: ATG_NRF2_ARE_CIS: Attagene CIS-FACTORIAL HepG2 Assay for human Nuclear Factor Erythroid 2 Related Factor 2 (NFR2) response to Antioxidant Response Elements (ARE) (AID 2282992).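 As to AC50: reporter mRNA level measured by RT-PCR and capillary electrophoresis fluorescence.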 Conditions: HepG2 Attagene ARE/NRF2 reporter, transcription factor activity; actives raise or lower the signal. The method, boiled down: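 Transient MRTU transfection of HepG2; 24 h compound exposure; TriZol RNA, RT with oligo(dT), PCR, 6-FAM primer extension, HpaI cut, CE. Bidirectional fit vs DMSO.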

Assay [3] can be described thus: ATG_Oct_MLP_CIS: Attagene CIS-FACTORIAL HepG2 Assay for human Octamer-Binding Transcription Factor (Oct) (AID 2282993). The note with it: HepG2 Attagene cis-factorial Oct reporter, mRNA; actives raise or lower the signal. In short, it runs like this: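 Using HepG2 cells bearing transfected cis-reporter constructs, mRNA induction was read after 24 h by fluorescent RT-PCR and capillary electrophoresis, with DMSO defining baseline for gain- or loss-of-signal fits.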

The target in assay [4] is Cellular tumor antigen p53 (Homo sapiens) (UniProt P04637). Put plainly: ATG_p53_CIS: Attagene CIS-FACTORIAL HepG2 Assay for human p53 Transcription Factor (AID 2282994). Conditions: HepG2 p53 cis-element reporter, Attagene mRNA; actives raise or lower the signal. The method, boiled down: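 HepG2, transient MRTU transfection (cis promoter elements, endogenous TFs); 24 h dosing; RNA isolation, RT-PCR, 6-FAM primer extension, HpaI digest, CE fluorescence; bidirectional fit vs DMSO.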

Assay [5] can be described thus: BSK_3C_TissueFactor: BioMAP Diversity Plus: 3C Assay for Tissue Factor Biomarker Activity (AID 2282997). Conditions: BioMAP 3C HUVEC, tissue factor biomarker readout; actives raise or lower the signal. The method, boiled down:
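ELISA read-out of Tissue Factor levels on human umbilical vein endothelium collected 24 h after chemical dosing. Gain or loss of signal was fitted relative to DMSO.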

A short description of assay [6]: BSK_3C_uPAR: BioMAP Diversity Plus: 3C Assay for Urokinase-type plasminogen activator receptor (uPAR) Biomarker Activity (AID 2282998). The note with it: BioMAP 3C HUVEC, uPAR biomarker ELISA; actives raise or lower the signal. The method, boiled down: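 In this endothelial cell-based assay, human umbilical vein primary cells were treated with chemicals and harvested at 24 h. uPAR was quantified using ELISA, with gains or losses fitted relative to DMSO controls.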
On the technique in general: An ELISA detects its analyte on a solid surface through an enzyme-linked reagent.

The nature of assay [7]: BSK_3C_VCAM1: BioMAP Diversity Plus: 3C Assay for Vascular cell adhesion molecule 1 (VCAM1) Biomarker Activity (AID 2282999). Conditions: BioMAP 3C HUVEC, VCAM1 ELISA, cytokine-stimulated; actives raise or lower the signal. In short, it runs like this: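 Endothelial cells from human umbilical vein are treated with test chemical. At 24 h, VCAM-1 is measured by ELISA, and responses in either direction are fitted relative to DMSO.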

For assay [8], the target named is Myc proto-oncogene protein (Homo sapiens) (UniProt P01106). Put plainly: ATG_Myc_CIS: Attagene CIS-FACTORIAL HepG2 Assay for human Myelocytomatosis (Myc) Proto-Oncogene Transcription Factor (AID 2282990). Conditions: HepG2, Attagene cis-reporter transcription factor activity; actives raise or lower the signal. The method, boiled down: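 Cells of the HepG2 human liver line bear multiple cis-driven reporter transcription units. Reporter mRNA after 24 h exposure is reverse-transcribed, amplified, labelled and resolved by capillary electrophoresis, with gain- or loss-of-signal fitting relative to DMSO.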

Assay [9] in a line: ATG_NF_kB_CIS: Attagene CIS-FACTORIAL HepG2 Assay for human Nuclear Factor Kappa B (NF-kB) (AID 2282991). The note with it: HepG2 Attagene cis-factorial NF-kB reporter mRNA; actives raise or lower the signal. The method, boiled down:
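HepG2 cells transiently transfected with multiplexed cis-element reporter units measuring endogenous transcription factor activity; reporter mRNA read 24 h after dosing by RT-PCR, fluorescent labelling, HpaI digestion and capillary electrophoresis. Bidirectional fit against DMSO baseline.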

A short description of assay [10]: BSK_4H_Eotaxin3: BioMAP Diversity Plus: 4H Assay for Eotaxin 3 Biomarker Activity (AID 2283000).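 As to outcome: CCL26 protein level quantified by ELISA in parallel with SRB cytotoxicity check.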 The note with it: primary human endothelial cells (HUVEC); actives raise or lower the signal. The method, boiled down:
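Chemicals were added to human umbilical vein endothelium cultures, and Eotaxin-3 was quantified by ELISA at 24 h. Values were derived by bidirectional fitting with DMSO serving as negative control and activity baseline.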

Where “and” joins values, the source holds several entries; their conditions need not be identical. Equal values may be shown once. A structure can be active in one record and inactive in another. Calls of active or inactive are those of the source. The calls were made as follows: active = hit-call score of the fitted dose curve at least 0.9, where 1 is the maximum; inactive = score below 0.9.

Sequence of Cellular tumor antigen p53 (Homo sapiens) (P04637 whole entry, looked up): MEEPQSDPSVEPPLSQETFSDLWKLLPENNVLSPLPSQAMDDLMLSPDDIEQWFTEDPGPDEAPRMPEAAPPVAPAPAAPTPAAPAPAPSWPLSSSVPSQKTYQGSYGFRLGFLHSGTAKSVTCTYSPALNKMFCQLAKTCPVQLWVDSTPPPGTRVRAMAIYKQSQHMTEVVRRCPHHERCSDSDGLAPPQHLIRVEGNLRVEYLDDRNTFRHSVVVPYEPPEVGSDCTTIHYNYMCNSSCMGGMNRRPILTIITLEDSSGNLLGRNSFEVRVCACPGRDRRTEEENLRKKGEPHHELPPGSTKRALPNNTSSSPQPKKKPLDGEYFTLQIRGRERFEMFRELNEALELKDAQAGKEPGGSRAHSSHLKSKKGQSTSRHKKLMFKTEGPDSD
Sequence of Myc proto-oncogene protein (Homo sapiens) (P01106 whole entry, looked up): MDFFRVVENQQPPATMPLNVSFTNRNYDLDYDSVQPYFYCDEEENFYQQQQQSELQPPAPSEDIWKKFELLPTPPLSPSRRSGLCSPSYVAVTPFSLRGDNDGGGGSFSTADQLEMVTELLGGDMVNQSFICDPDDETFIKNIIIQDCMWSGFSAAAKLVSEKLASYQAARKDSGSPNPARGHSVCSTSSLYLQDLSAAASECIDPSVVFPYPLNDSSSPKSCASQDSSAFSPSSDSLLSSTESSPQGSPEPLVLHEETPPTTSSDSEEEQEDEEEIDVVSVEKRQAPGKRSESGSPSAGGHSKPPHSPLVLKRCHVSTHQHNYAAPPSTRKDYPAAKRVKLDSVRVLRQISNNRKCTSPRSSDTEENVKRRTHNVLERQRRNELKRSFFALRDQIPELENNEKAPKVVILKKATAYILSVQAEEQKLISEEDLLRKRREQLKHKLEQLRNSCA

For the molecule `CCCCOC(=O)c1ccc(O)cc1`, the AC50 in assay [1] was 100 µM (active); in [2] it was 100 µM (active) and 26.2 µM (active); in assay [3], 116 µM (active); in assay [5], 7.85 µM (active). Besides, the molecule was called inactive in assay [1], in [2], in assay [3], in assay [4], in assay [6] and in assay [7].

In the case of `CCN(CC)C(=O)c1cc(S(=O)(=O)Cc2ccccc2)c(N2CCC(c3ccccc3)CC2)cc1N(CC)CCN(C)C`, the call in [1], in assay [8], in assay [9], in assay [3] and in assay [4] was inactive. For the same molecule, the half-maximal activity concentration (AC50) in [2] is 3.7 µM (active); in assay [5], 32.2 µM (active); in [6] it was 5.11 µM (active); in [7], 12.9 µM (active); in assay [10], 18.7 µM (active).

`O=C=NCCCCCCN=C=O`: the result in [1], in [8], in assay [9], in assay [2], in assay [3] and in assay [4] was inactive. In addition, the result in [5], in assay [6], in [7] and in [10] was inactive.

In the case of `CCCCCCCCN(C)CCCCCCCC`, the molecule was classed as inactive in assay [1], in assay [8], in assay [9], in assay [2], in assay [3] and in assay [4]. Besides, the outcome in assay [5], in assay [6] and in assay [7] was inactive.

Turning to `C[C@]12CC[C@@H]3c4ccc(O)cc4CC[C@H]3[C@@H]1CC[C@H]2O`, the molecule was classed as inactive in assay [1], in [8], in assay [2], in assay [3], in assay [4] and in assay [7]. Further, the AC50 in assay [3] was 27.2 µM (active); in assay [4] it was 27.7 µM (active) and 10.4 µM (active) and 9.47 µM (active); in [5], 18.1 µM (active); in assay [6] it was 16.7 µM (active).

For the molecule `C[C@]12CC[C@@H]3c4ccc(O)cc4CC[C@H]3[C@@H]1CCC2=O`, the outcome in assay [1], in [8], in assay [9], in [2], in assay [3] and in assay [5] was inactive. Moreover, the result in assay [6] and in assay [7] was inactive.

Turning to `CCOC(=O)O[C@H](C)OC(=O)c1ccc2c(c1)cc(C(=O)NC1CCN(C(C)C)CC1)n2Cc1cc(-c2ccc(Cl)s2)on1`, the molecule was called inactive in [1], in assay [8], in assay [9], in assay [3] and in [4]. For the same molecule, the AC50 in assay [2] was 9.33 µM (active); in [5], 9.97 µM (active); in [6], 6.09 µM (active); in assay [7] it was 5.69 µM (active).

As for `c1ccc2ccccc2c1`, the call in assay [1], in assay [8], in assay [9], in [2], in [3] and in assay [4] was inactive. For the same molecule, the result in [5], in assay [6] and in assay [7] was inactive.

With `CC(O)CC(C)(C)O` (stereo unspecified), the call in assay [1], in assay [8], in assay [9], in assay [2], in [3] and in assay [4] was inactive. Further, the result in assay [5], in [6], in [7] and in assay [10] was inactive.

For the molecule `CCCCCCCCOc1ccc(C(=O)c2ccccc2)c(O)c1`, the outcome in assay [1], in assay [8], in assay [9], in assay [2], in assay [3] and in assay [4] was inactive. Besides, the result in assay [6] and in assay [7] was inactive. The concentration at half-maximal activity (AC50) in assay [5] was 13.2 µM (active).

With `CC/C(=C(/CC)c1ccc(O)cc1)c1ccc(O)cc1`, the concentration at half-maximal activity (AC50) in assay [1] was 13.9 µM (active); in assay [2], 12.7 µM (active) [middle of 4 runs]; in assay [3], 16.7 µM (active) and 11.1 µM (active) and 16.6 µM (active); in assay [4], 11.1 µM (active); in assay [5] it was 27.1 µM (active); in [6] it was 16.6 µM (active). The AC50 in assay [7] was 32.5 µM (active). Also, the outcome in assay [1], in assay [2], in [3] and in [4] was inactive.

For `CCCCCCCCCCCO`, the call in assay [1], in [8], in assay [9], in assay [2], in assay [3] and in [4] was inactive. Moreover, the AC50 in assay [5] was 36.4 µM (active); in assay [6], 34.2 µM (active); in assay [7], 36.3 µM (active); in [10], 31.6 µM (active).

Consider `CCCCCCCC[Si](OCC)(OCC)OCC`, for which the AC50 in assay [1] was 155 µM (active); in assay [4], 78.4 µM (active); in [7], 18.9 µM (active). The molecule was called inactive in assay [1], in assay [9], in assay [3], in assay [4], in [5] and in [6].

`c1ccc2n[nH]nc2c1`: the call in assay [1], in [8], in assay [9], in [2], in assay [3] and in [4] was inactive. Moreover, the result in assay [5], in assay [6] and in assay [7] was inactive.

With `CCO[Si](CCCNC(N)=O)(OCC)OCC`, the molecule was called inactive in assay [1], in assay [8], in assay [2], in [3], in assay [4] and in assay [5]. Also, the result in [6] and in assay [7] was inactive.

`CCN(Cc1cccnc1)C(=O)c1cccc(Cl)c1[C@]1(C)C(=O)N(Cc2ccc(OC)cc2OC)c2ccc(Cl)cc21`: the molecule was called inactive in assay [1], in assay [8] and in [9]. The half-maximal activity concentration (AC50) in [2] was 5.87 µM (active); in [3], 2.6 µM (active); in [4], 4.98 µM (active); in assay [5], 9.45 µM (active); in [6], 5.85 µM (active); in [7], 7.09 µM (active).

For the molecule `Clc1ccccc1C(c1ccccc1)(c1ccccc1)n1ccnc1`, the molecule was called inactive in [1], in assay [8], in assay [9] and in assay [4]. Besides, the AC50 is 5.21 µM (active) in assay [2]; 11.1 µM (active) in [3]; 31 µM (active) in assay [5]; 14.8 µM (active) in assay [6]; 33.1 µM (active) in assay [7].

For `O=c1c(-c2ccc(O)cc2)coc2cc(O)cc(O)c12`, the AC50 is 27.1 µM (active) in assay [1]; 73.5 µM (active) and 168 µM (active) in assay [9]; 49.4 µM (active) in assay [3]; 29.2 µM (active) in assay [6]. Moreover, the molecule was classed as inactive in assay [1], in assay [8], in assay [9], in assay [2], in [3] and in [4]. Further, the result in assay [5] and in assay [7] was inactive.

The AC50 is the midpoint of the concentration-response curve, whichever way the signal moves.
